This is an account of results in PubChem BioAssay (Tox21).

Inconclusive results are not listed. Active and inactive are the calls of the source. The call rests on the fitted dose curve.
On the % scale 0 is the no-effect control and ±100 the full control effect; potency means the concentration at half of the fitted maximal effect.

Retinoic acid receptor RXR-alpha (Homo sapiens), sequence (P19793 whole entry, looked up): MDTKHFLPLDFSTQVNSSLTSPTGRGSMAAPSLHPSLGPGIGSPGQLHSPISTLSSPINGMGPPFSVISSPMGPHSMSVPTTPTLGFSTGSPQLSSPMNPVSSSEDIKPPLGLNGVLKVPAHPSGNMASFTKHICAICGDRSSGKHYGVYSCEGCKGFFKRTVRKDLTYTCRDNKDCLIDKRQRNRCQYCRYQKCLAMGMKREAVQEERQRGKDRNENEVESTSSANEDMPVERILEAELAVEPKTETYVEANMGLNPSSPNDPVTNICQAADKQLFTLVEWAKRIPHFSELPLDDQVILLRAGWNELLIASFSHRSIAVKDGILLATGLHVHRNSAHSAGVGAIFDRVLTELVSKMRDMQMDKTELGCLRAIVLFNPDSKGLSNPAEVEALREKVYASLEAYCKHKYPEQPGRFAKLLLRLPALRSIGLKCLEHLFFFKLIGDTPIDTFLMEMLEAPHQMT

This experiment has as its target Retinoic acid receptor RXR-alpha (Homo sapiens) (UniProt P19793). Nature of the experiment: qHTS assay to identify small molecule agonists of the RXR signaling pathway (AID 1159527). Further: nearly all actives have a fitted effect of over 35% in size. Particulars: HEK293T RXRa-UAS-bla, beta-lactamase ratio, 16 h; series mostly up to 76.8 µM; activation: at the top concentration. The text has this: U.S. Tox21 Program National Center for Advancing Translational Sciences [NCATS] NIH Chemical Genomics Center [NCGC] U.S. Environmental Protection Agency [EPA] National Institutes of Environmental Health Sciences [NIEHS] National Toxicology Program [NTP] U.S. Food and Drug Administration [FDA] Tox21 Assay Overview: The Retinoid X receptor (RXR), a nuclear hormone receptor expressed in liver, spleen, placenta, epidermis, central nervous system. These receptors are able to form homo and heterodimers with other nuclear receptors and due to this heterodimerizing ability, RXR functions as master regulators producing diverse physiological effects. Three subtypes of RXR exist; alpha, beta and gamma. Retinoid X receptor alpha (RXR-alpha) has potential roles in metabolic signaling pathways, skin alopecia, dermal cysts, cardiac development, insulin sensitization etc. Therefore screening environmental chemicals on RXR-alpha signaling can be used for the studies focused on such therapeutic applications. For quantification of RXR-alpha ligands signaling, GeneBLAzer RXR alpha-UAS-bla HEK 293T (Life Technologies, Carlsbad, CA) cells containing a beta-lactamase reporter-gene under control of Retinoid X receptor-alpha response element were used to screen Tox21 10K library.
Tox21 Assay Protocol Summary: RXR-alpha HEK 293T cells were dispensed at 2,000 cells/6 uL of assay medium containing 2% charcoal-stripped FBS using a Multidrop Combi (ThermoFisher Scientific, Waltham, MA) dispenser. The assay was performed in black wall/clear-bottom 1536-well plates (Greiner Bio-One North America Inc. Monroe, NC). 9-cis retinoic acid was used as a positive control in the agonist mode screen. After the assay plates were incubated at 37 C and 5% CO2 for 5 hr, 23 nL of compounds dissolved in DMSO, positive controls or DMSO only were transferred to the assay plate by a Pintool station (Kalypsys, San Diego, CA). The assay plates were incubated at 37 C and 5% CO2 for 16 hr. One uL of LiveBLAzer B/G FRET substrate (Life Technologies) was added using a Flying Reagent Dispenser (Aurora Discovery, San Diego, CA) and the plates were incubated at room temperature for 2 hr. Fluorescence intensity (405 nm excitation, 460/530 nm emission) was measured using an Envision plate reader (PerkinElmer, Shelton, CT).
In general terms: In qHTS, concentration-response curves come from the screen itself.
For the compound `CC(=N\O)/C(C)=N/O`, the “activation” value was 12.9% (inactive).

As to `COC(=O)c1cc(S(N)(=O)=O)ccc1OC`, the “activation” value was 2.34% [at 35.3 µM] (inactive).

On to `Cc1nc2ccccn2c(=O)c1CCN1CCC(C(=O)c2ccc(F)cc2)CC1`, for which the “activation” value is 0.0058% [at 35.3 µM] (inactive).

Consider `CC(CCc1ccc2c(c1)OCO2)NN` (stereo not given), for which the “activation” value was 1.3% [at 35.3 µM] (inactive).

On to `Cc1cc(C(=C2C=CC(=Nc3ccc(S(=O)(=O)O)cc3S(=O)(=O)O)C=C2)c2ccc(Nc3ccc(S(=O)(=O)O)cc3)cc2)ccc1N`, for which the “activation” value was -1.12% [at 35.3 µM] (inactive).

With `CC(C)(C)C(=O)C(Oc1ccc(Cl)cc1)n1ccnc1` (stereo not given), the “activation” value is -15.4% [at 35.3 µM] (inactive).

With `CC(=O)Nc1ccccc1C`, the “activation” value is 15.1% (inactive).

Regarding `NC(=O)Nc1ccc(Cl)cc1`, the “activation” value is 1.47% (inactive).

With `O=C(C(=O)c1ccccc1)c1ccccc1`, the “activation” value was -11% (inactive).

As for `[O]=[Bi]`, the activation was -1.06% [at 6.98 µM] (inactive).

As for `COc1ccccc1N=Nc1c(S(=O)(=O)O)cc2cc(S(=O)(=O)O)cc(NC(C)=O)c2c1O`, the “activation” value was 9.25% (inactive).

`N#C[C@@H]1C[C@@H]2C[C@@H]2N1C(=O)[C@@H](N)C12CC3CC(CC(O)(C3)C1)C2`: the “activation” value is 0.27% [at 35.3 µM] (inactive).

As for `CC1=C(C=O)C(C)(C)CCC1`, the “activation” value was 12% (inactive).

Regarding `Cc1nc2ccccc2s1`, the “activation” value was -4.77% (inactive).

In the case of `COCC(O)CO` (stereo not given), the “activation” value was -1.69% (inactive).

Regarding `CCCCC/C(=C\c1ccccc1)CO`, the “activation” value is -10.9% (inactive).

Regarding `CCCCC(CC)COC(=O)COc1ccc(Cl)cc1C` (stereo not given), the “activation” value was 10.1% (inactive).

In the case of `CC(=O)[C@H]1CC[C@H]2[C@@H]3C[C@H](C)C4=CC(=O)CC[C@]4(C)[C@H]3[C@@H](O)C[C@]12C`, the “activation” value was -12.9% [at 35.3 µM] (inactive).

With `CCCC(=O)O[C@]1(C(=O)COC(=O)CC)CC[C@H]2[C@@H]3CCC4=CC(=O)CC[C@]4(C)[C@H]3[C@@H](O)C[C@@]21C`, the activation is 11.5% [at 15.8 µM] (inactive).

Regarding `CCCCCCCC/C=C\CCCCCCCC(=O)OC(CO)CO`, the “activation” value was -2.36% (inactive).

For `C[N+]1(C)CCC(=C(c2ccccc2)c2ccccc2)CC1`, the “activation” value is -2.01% [at 35.3 µM] (inactive).

In the case of `O=[N+]([O-])c1cccc(S(=O)(=O)NCCNS(=O)(=O)c2cccc([N+](=O)[O-])c2)c1`, the “activation” value was -0.986% [at 35.3 µM] (inactive).

Take `COc1cc2c(N3CCN(C(=O)Nc4ccc(OC(C)C)cc4)CC3)ncnc2cc1OCCCN1CCCCC1`: the “activation” value is -18.5% [at 35.3 µM] (inactive).

Consider `Cn1c(=O)c2c(ncn2CC(=O)O)n(C)c1=O`, for which the “activation” value was 2.74% [at 35.3 µM] (inactive).

Consider `CN1CCN(CCCN2c3ccccc3Sc3ccc(S(=O)(=O)N(C)C)cc32)CC1`, for which the “activation” value was -26.8% [at 35.3 µM] (inactive).

Regarding `C/C(=N/NC(=O)c1ccncc1)C(=O)O`, the “activation” value is -7.45% [at 35.3 µM] (inactive).

With `CO[C@H]1O[C@H](CO)[C@@H](O)[C@H](O)[C@H]1O`, the “activation” value is -10.3% (inactive).

Consider `C[Si]1(C)O[Si](C)(C)O[Si](C)(C)O1`, for which the “activation” value is 1.76% (inactive).

Consider `CCCCC(=O)O[C@]1(C(=O)CO)CC[C@H]2[C@@H]3CCC4=CC(=O)CC[C@]4(C)[C@H]3[C@@H](O)C[C@@]21C`, for which the “activation” value was -12.5% [at 35.3 µM] (inactive).

Consider `CC(C)CCCC(=O)O`, for which the “activation” value is 0.336% (inactive).

`CCCCCCCCCCCCCCCCBr`: the activation is 0.932% [at 15.8 µM] (inactive).

In the case of `CN1Cc2cc(C(=O)N3CCC(C4CCNCC4)CC3)ccc2N[C@@H](CC(=O)O)C1=O`, the “activation” value is 6.44% [at 35.3 µM] (inactive).

Take `CCn1nc(C)c2c1C(=O)NCC(c1ccc(O)cc1)=N2`: the “activation” value was 4.59% (inactive).

In the case of `CCC(C(=O)OCCOCCN(CC)CC)c1ccccc1` (stereo not given), the “activation” value is -1.49% [at 35.3 µM] (inactive).

Consider `c1ccc(COCc2ccccc2)cc1`, for which the “activation” value was 15.7% (inactive).

With `Cc1oncc1C(=O)Nc1ccc(C(F)(F)F)cc1`, the “activation” value was -8.71% [at 35.3 µM] (inactive).

In the case of `O=C(O)c1snc(Cl)c1Cl`, the “activation” value was -3.06% (inactive).

`CCN(Cc1cccc(S(=O)(=O)O)c1)c1ccc(C(=C2C=CC(=[N+](CC)Cc3cccc(S(=O)(=O)[O-])c3)C=C2)c2ccccc2)cc1`: the “activation” value is -13.1% [at 35.3 µM] (inactive).

Take `CCCCCCCCCCCCCCC[C@H](O)[C@@H](N)CO`: the “activation” value was 8.75% [at 35.3 µM] (inactive).

In the case of `C=CC(C)(O)CCCC(C)CCCC(C)CCCC(C)C` (stereo not given), the Potency was 6.13 µM (active).
